The values that follow come from PubChem BioAssay (EPA / NIEHS).

Read-out in assay [1]: Interleukin 2 (IL2), IL2 (gene 3558)
The experiment in a line: BSK_BT_xIL2: BioMAP Diversity Plus: BT Assay for Interleukin 2 (IL2) Biomarker Activity (AID 2284245). Particulars: primary human B cells with PBMC. A digest of the protocol:
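Readout: supernatant IL-2 via Luminex xMAP after 24 h chemical dosing of a B cell/PBMC primary human co-culture. DMSO serves as negative control and baseline; increases in signal were fitted.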

Read-out in assay [2]: Basic fibroblast growth factor (bFGF), FGF2 (gene 2247)
The experiment in a line: BSK_MyoF_bFGF: BioMAP Diversity Plus: MyoF Assay for Basic fibroblast growth factor (bFGF) Biomarker Activity (AID 2284246). The following applies: primary human lung fibroblasts. A digest of the protocol: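 Primary human lung fibroblast culture, 24 h compound exposure; ELISA read-out of bFGF. Positive-direction fit vs DMSO baseline. Cytotoxicity: SRB stain (0.1% SRB, 10% TCA fixation, 560 nm) in parallel wells.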

Read-out in assay [3]: Collagen IV, COL4A1 (gene 1282)
The experiment in a line: BSK_MyoF_CollagenIV: BioMAP Diversity Plus: MyoF Assay for Collagen IV Biomarker Activity (AID 2284247). The following applies: primary human lung fibroblasts. A digest of the protocol:
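ELISA read-out of Collagen IV in lung fibroblast cultures, 24 h post-dosing; gain of signal relative to DMSO vehicle baseline defines activity.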

Read-out in assay [4]: Plasminogen activator inhibitor-1 (PAI1), SERPINE1 (gene 5054)
The experiment in a line: BSK_MyoF_PAI1: BioMAP Diversity Plus: MyoF Assay for Plasminogen activator inhibitor-1 (PAI1) Biomarker Activity (AID 2284256).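 On outcome: PAI-1 protein level measured by ELISA in fibroblast cultures; PAI-1 read 24 h after compound addition.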 Particulars: primary human lung fibroblasts. The method in brief:
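ELISA read-out of PAI-1 from primary human lung fibroblast cultures 24 h after dosing; gain-of-signal fit versus DMSO control.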

Read-out in assay [5]: Interleukin-8 (IL8), CXCL8 (gene 3576)
The assay can be described thus: BSK_MyoF_IL8: BioMAP Diversity Plus: MyoF Assay for Interleukin-8 (IL8) Biomarker Activity (AID 2284261). The following applies: primary human lung fibroblasts. The method in brief: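 ELISA read-out of IL-8 from primary human lung fibroblasts, 24 h post-dose; positive-direction curve fitting relative to DMSO vehicle baseline.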

Read-out in assay [6]: Monokine induced gamma interferon (MIG), CXCL9 (gene 4283)
The experiment in a line: BSK_KF3CT_MIG: BioMAP Diversity Plus: KF3CT Assay for Monokine induced gamma interferon (MIG) Biomarker Activity (AID 2284248). The following applies: primary human keratinocytes with fibroblasts. As to the method:
BSK_KF3CT is a cell-based, multiplexed-readout assay that uses keratinocytes and foreskin fibroblasts, a human skin primary cell co-culture, with measurements taken at 24 hours after chemical dosing in a 96-well plate.BSK_KF3CT_MIG is an assay component measured in the BSK_KF3CT assay. It measures MIG antibody related to regulation of gene expression using ELISA technology.Data from the assay component BSK_KF3CT_MIG was analyzed at the endpoint, BSK_KF3CT_MIG, in the positive analysis fitting direction relative to DMSO as the negative control and baseline of activity. Using a type of binding reporter, gain or loss-of-signal activity can be used to understand protein changes. To generalize the intended target to other relatable targets, this assay endpoint is annotated to the 'cytokine' intended target family, where the subfamily is 'chemotactic factor'.
The levels of cell surface (or secreted, indicated by the prefix "s") biomarker endpoints were measured by ELISA. Overt cytotoxicity to cells in confluent adherent cultures (all systems other than the BT system) was assessed by measuring total protein levels using sulforhodamine B (SRB) staining in parallel cultures at the time of biomarker measurements, indicated as SRB endpoints. For proliferation assays for adherent cell types, individual cell types are cultured at sub-confluence and relative cell numbers quantified by SRB staining at time points optimized for each system (48 h: 3C and CASM3C systems; 72 h: BT and HDF3CGF systems; 96 h: SAg system). SRB was performed by staining cells with 0.1% SRB after fixation with 10% TCA and reading wells at 560 nm.Viability and proliferation of PBMC (T cells) was quantified by Alamar Blue reduction for the SAg and BT systems. […] Then, Alamar Blue (20 uL/well) (Invitrogen, Cat DAL1100) was added for 6 h, and the plates were read with a fluorescence microplate reader at 546/580 nm (excitation/emission). […] Plates were read after 6 h.

Read-out in assay [7]: Collagen I, COL1A1 (gene 1277)
The experiment in a line: BSK_hDFCGF_CollagenI: BioMAP Diversity Plus: hDFCGF Assay for Collagen I Biomarker Activity (AID 2284250). Particulars: primary human foreskin fibroblasts. The method in brief:
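ELISA read-out of Collagen I in human dermal foreskin fibroblast cultures, 24 h after dosing. Gain of signal versus DMSO vehicle defines activity.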

Read-out in assay [8]: Interferon-inducible T-cell alpha chemoattractant (ITAC), CXCL11 (gene 6373)
The assay can be described thus: BSK_hDFCGF_ITAC: BioMAP Diversity Plus: hDFCGF Assay for Interferon-inducible T-cell alpha chemoattractant (ITAC) Biomarker Activity (AID 2284251). Particulars: primary human foreskin fibroblasts. A digest of the protocol: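 Measured by ELISA, the chemokine level serves as the endpoint in human skin fibroblast primary cultures 24 h after compound addition. Increases relative to DMSO-treated wells define activity.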

Read-out in assay [9]: Plasminogen activator inhibitor-1 (PAI1), SERPINE1 (gene 5054)
The experiment in a line: BSK_KF3CT_PAI1: BioMAP Diversity Plus: KF3CT Assay for Plasminogen activator inhibitor-1 (PAI1) Biomarker Activity (AID 2284252). Particulars: primary human keratinocytes with fibroblasts. The method in brief:
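Keratinocyte + dermal fibroblast co-culture (human primary); 24 h post-dose; PAI-1 by ELISA; gain-of-signal fit vs DMSO control.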

Read-out in assay [10]: Interleukin-8 (IL8), CXCL8 (gene 3576)
The experiment in a line: BSK_KF3CT_IL8: BioMAP Diversity Plus: KF3CT Assay for Interleukin-8 (IL8) Biomarker Activity (AID 2284254). Particulars: primary human keratinocytes with fibroblasts. The method in brief: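 Human primary keratinocyte plus foreskin fibroblast co-culture dosed with test chemicals; IL-8 measured by ELISA 24 h after dosing. Activity fitted in the positive direction relative to DMSO negative control.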

Molecules are shown by their SMILES. Activity calls are given as the source filed them. How the source made its calls: active means hit-call score of the fitted dose curve at least 0.9, where 1 is the maximum; inactive means score below 0.9.

`O=C(O)COc1cc(Cl)c(Cl)cc1Cl`: the outcome in assay [1], in [2], in [3], in assay [4] and in assay [5] was inactive.

As to `CCOC(=O)CC(=O)CCl`, in assay [1], the AC50 (usually the concentration at which the activity in the assay is half-maximal) was 20 µM (active). The outcome in [2], in assay [3], in assay [4] and in assay [5] was inactive.

Turning to `CCCCOC(=O)COC(=O)c1ccccc1C(=O)OCCCC`, the outcome in assay [6], in assay [7], in assay [8], in [9] and in assay [10] was inactive.

Turning to `CC(C)(COCC1CO1)COCC1CO1` (stereo not given), the result in [1], in [2], in assay [3], in assay [4] and in assay [5] was inactive.

Take `CCOP(=S)(OCC)SCS(=O)(=O)C(C)(C)C`: the result in assay [1], in assay [2], in [3], in assay [4] and in assay [5] was inactive.

With `NC(=O)CCl`, in assay [1], the AC50 is 20 µM (active). For the same molecule, the result in assay [2], in [3], in assay [4] and in assay [5] was inactive.

Regarding `OC(Cc1ccccc1Cl)(Cn1cncn1)C1(Cl)CC1` (stereo not given), the result in assay [1], in assay [2], in assay [3], in [4] and in [5] was inactive.

Consider `O=c1oc2ccccc2c(O)c1C(CC(O)c1ccc(-c2ccc(Br)cc2)cc1)c1ccccc1` (stereo not given), for which, in assay [1], the outcome was inactive. The AC50 in [2] is 11.5 µM (active); in assay [3], 5.33 µM (active); in [4] it was 3.64 µM (active); in [5], 19.1 µM (active).

`Cc1ccc2nc3sc(=O)sc3nc2c1`: the outcome in assay [1], in [2], in [3] and in assay [4] was inactive. The AC50 in [5] is 3.31 µM (active).

Take `Nc1c(Oc2ccccc2)cc(O)c2c1C(=O)c1ccccc1C2=O`: the result in [1], in [2] and in assay [4] was inactive. Moreover, the values for the AC50 in assay [3] and in [5] were 2.54 µM (active) and 10 µM (active), respectively.

Regarding `C#CCOC(=O)/C=C(C)/C=C/CC(C)CCCC(C)C` (stereo not given), the result in assay [1], in assay [2], in assay [3] and in assay [4] was inactive. Moreover, the AC50 in [5] was 4.33 µM (active).

In the case of `CC(C=O)Cc1ccc2c(c1)OCO2` (stereo not given), the result in assay [1], in [2], in assay [3], in assay [4] and in assay [5] was inactive.

In the case of `CCOP(=S)(OCC)OP(=S)(OCC)OCC`, the result in assay [1], in assay [2], in [3], in [4] and in assay [5] was inactive.

For the molecule `C[C@]12CC[C@@H](O)C[C@@H]1CC[C@@H]1[C@@H]2CC[C@]2(C)C(=O)CC[C@@H]12`, the outcome in assay [1], in assay [2], in assay [3], in assay [4] and in assay [5] was inactive.

Consider `CCOC(=O)C(SP(=S)(OC)OC)c1ccccc1` (stereo not given), for which the outcome in assay [1], in [2], in [3], in [4] and in [5] was inactive.

For the molecule `OCCCCO`, the result in assay [6], in assay [7], in [8], in assay [9] and in assay [10] was inactive.

Consider `Oc1c(Br)cc(Br)cc1Br`, for which the outcome in assay [1], in [2] and in [4] was inactive. Moreover, the values for the AC50 in assay [3] and in assay [5] were 20 µM (active) and 13.9 µM (active), respectively.

`CC(C)N(C(=O)CCl)c1ccccc1`: the concentration at half-maximal activity (AC50) is 11.8 µM (active) in [1]; 4 µM (active) in assay [2]; 4.16 µM (active) in assay [3]; 3.09 µM (active) in assay [4]; 20 µM (active) in [5].

In the case of `Cc1ccccc1OP(=O)(Oc1ccccc1)Oc1ccccc1`, the outcome in assay [1], in assay [2] and in assay [3] was inactive. Also, the AC50 in assay [4] was 13.5 µM (active); in assay [5], 0.731 µM (active).

Take `CCN(CC)C(=O)C(Cl)=C(C)OP(=O)(OC)OC`: the outcome in assay [1], in assay [2], in assay [3], in assay [4] and in assay [5] was inactive.

As to `CCOP(=O)(OCC)OC(=CCl)c1ccc(Cl)cc1Cl`, the AC50 in assay [1] is 20 µM (active). Also, the result in [2], in assay [3], in assay [4] and in assay [5] was inactive.

For the molecule `Cc1ccc(OP(=O)(Oc2ccc(C)cc2C)Oc2ccc(C)cc2C)c(C)c1`, the AC50 in assay [1] was 12 µM (active). Moreover, the result in assay [2], in assay [3], in assay [4] and in [5] was inactive.

In the case of `O=C(CCl)NCO`, the result in assay [1], in [2], in assay [3] and in assay [4] was inactive. In assay [5], the AC50 is 3.97 µM (active).

`Cc1ccccc1OP(=O)(Oc1ccccc1C)Oc1ccccc1C`: the AC50 in [1] is 20 µM (active); in [2], 33.3 µM (active); in assay [3], 20 µM (active); in assay [4], 11.9 µM (active); in assay [5], 5.42 µM (active).

Take `O=C1C=CC(=O)c2ccccc21`: the AC50 in [1] was 0.714 µM (active); in assay [2] it was 4.17 µM (active); in assay [3] it was 2.56 µM (active); in assay [4], 4.23 µM (active). For the same molecule, the result in assay [5] was inactive.

In the case of `CCCCN(CCCC)C(=S)[S-].CCCCN(CCCC)C(=S)[S-].[Ni+2]`, the result in [1], in assay [2], in assay [3], in assay [4] and in [5] was inactive.

Consider `O=C(Cc1ccccc1)OCCc1ccccc1`, for which the result in assay [6], in assay [7], in [8], in assay [9] and in [10] was inactive.
